Data: paper PMC8384837, “Expanding the binding specificity for RNA recognition by a PUF domain”

These sequences were tested against PUM1 PUF domain R1-RRT (Homo sapiens, UniProt Q14671 828-1176, S863R;Q867T) (assay: yeast three-hybrid, YBZ-1, SC-Leu-His + 0.5 mM 3-AT, 4 days). Conditions: tags: N-Gal4 AD-HA kept; label: inside an RPR1-promoter hybrid RNA with tandem MS2 sites; ssRNA.
How it was run: (§1)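 Sequencing with Illumina followed PCR amplification of the repeat regions from transformants grown four days on SC-Leu (input) or SC-Leu-His + 0.5 mM 3-AT (selection). The transformants were strain YBZ-1 with a LexA–MS2 coat fusion and a HIS3 reporter, carrying Pumilio-1 PUF domain libraries and matching RNA elements. The interaction score is the log change in variant frequency from input to selection, computed in log2 with a pseudocount of 1 for absent variants.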

Sequence of PUM1 PUF domain R1-RRT (Q14671 828-1176 S863R/Q867T): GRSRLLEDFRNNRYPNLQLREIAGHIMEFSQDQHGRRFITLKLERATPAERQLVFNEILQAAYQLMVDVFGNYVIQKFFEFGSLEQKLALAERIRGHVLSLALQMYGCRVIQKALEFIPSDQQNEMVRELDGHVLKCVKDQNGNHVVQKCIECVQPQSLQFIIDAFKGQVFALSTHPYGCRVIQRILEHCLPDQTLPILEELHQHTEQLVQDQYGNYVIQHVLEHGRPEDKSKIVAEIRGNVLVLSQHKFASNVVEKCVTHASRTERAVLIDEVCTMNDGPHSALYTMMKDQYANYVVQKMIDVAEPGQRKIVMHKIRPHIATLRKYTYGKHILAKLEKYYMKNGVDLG

Row | Sequence | binding signal
1 | GGCUAGAACUAGUGGAUCCCCCGGCGCCCGGCGGCUCGAGCCCGGGUAAGUGUAAAUUGUCUGCAUGCCGCCGGGCGCCAUGCCUGCAGGUCGACUCUAGAAAACAUG | 4.21 log2 enrichment (interaction score)
2 | GGCUAGAACUAGUGGAUCCCCCGGCGCCCGGCGGCUCGAGCCCGGGUAAGUGUAAAUCGUCUGCAUGCCGCCGGGCGCCAUGCCUGCAGGUCGACUCUAGAAAACAUG | 4.11 log2 enrichment (interaction score)
3 | GGCUAGAACUAGUGGAUCCCCCGGCGCCCGGCGGCUCGAGCCCGGGUAAGUGUAAAUGGUCUGCAUGCCGCCGGGCGCCAUGCCUGCAGGUCGACUCUAGAAAACAUG | 1.65 log2 enrichment (interaction score)

The sequences below were run against PUM1 PUF domain R5-YRR (Homo sapiens, UniProt Q14671 828-1176, C1007Y;Q1011R) in the same assay as above. Conditions: tags: N-Gal4 AD-HA kept; label: inside an RPR1-promoter hybrid RNA with tandem MS2 sites; ssRNA.
How it was run: as §1

Row | Sequence | binding signal
4 | GGCUAGAACUAGUGGAUCCCCCGGCGCCCGGCGGCUCGAGCCCGGGUAAGUGUUAAUAGUCUGCAUGCCGCCGGGCGCCAUGCCUGCAGGUCGACUCUAGAAAACAUG | 1.61 log2 enrichment (interaction score)
5 | GGCUAGAACUAGUGGAUCCCCCGGCGCCCGGCGGCUCGAGCCCGGGUAAGUGUCAAUAGUCUGCAUGCCGCCGGGCGCCAUGCCUGCAGGUCGACUCUAGAAAACAUG | 3.31 log2 enrichment (interaction score)
6 | GGCUAGAACUAGUGGAUCCCCCGGCGCCCGGCGGCUCGAGCCCGGGUAAGUGUAAAUAGUCUGCAUGCCGCCGGGCGCCAUGCCUGCAGGUCGACUCUAGAAAACAUG | 1.76 log2 enrichment (interaction score)
